test system: XIP peptide (Xip251-270); assay: small-molecule binders of XIP peptide, primary screen, biochemical, small-molecule microarray, fluorescence 635/667 nm, 0.5 µg/mL protein (AID 1183); conditions: small-molecule microarray binding, fluorescence 635 nm; higher = more signal

| SMILES | composite z-score |
| --- | --- |
| CCCCN1CC=CC23O[C@@H]4/C=C\CCCOC(=O)C4[C@H]2C(=O)N(CCCCCCO)[C@@H]3C1=O (stereo not given in full) | 0.803 |
| COC(=O)[C@@]1(Cc2ccc(F)cc2)[C@H]2c3cc(C(=O)N(C)C)n(CCF)c3C[C@H]2CN1C(=O)c1ccccc1 | 0.779 |
| CCc1cccc(NC(=O)O[C@H]2[C@H](OC(=O)Nc3ccccc3-c3ccccc3)[C@H](OC(=O)Nc3ccccc3-c3ccccc3)[C@@H](OC)O[C@@H]2CO)c1 | 0.591 |
| C=C(COC)C(=O)CC[C@H](OC(C)=O)c1ccccc1OCCO | 0.337 |
| COC(=O)C(CC#Cc1ccc2c(c1)[C@]1(C(=O)N2)[C@H](c2ccc(OCCO)cc2)N2[C@H](c3ccccc3)[C@H](c3ccccc3)OC(=O)[C@H]2[C@@H]1C(N)=O)C(=O)OC | 0.657 |
| COc1ccc([Si](C)(C)[C@H]2[C@H](CC(=O)N(CCO)Cc3ccccc3)O[C@@]3(C(=O)N(Cc4cccc(N5CCCCC5=O)c4)c4ccccc43)[C@@H]2C)cc1 | 0.587 |
| COCCCNC(=O)[C@@]1(Cc2ccccc2I)c2ccccc2C(=O)N(Cc2ccccc2C(F)(F)F)[C@H]1c1ccc(CO)cc1 | 0.854 |
| CC[C@@H](O[Si](C#C[Si](C(C)C)(C(C)C)C(C)C)(C(C)C)C(C)C)c1cn([C@H](C)c2ccccc2)nn1 | -0.0862 |
| COCCOC(=O)N1C(=O)[C@@]2(c3cc(C#CCC(C(=O)OC)C(=O)OC)ccc31)[C@H](C(=O)N1CCc3cc(OC)c(OC)cc3C1)[C@H]1C(=O)O[C@H](c3ccccc3)[C@H](c3ccccc3)N1[C@@H]2c1ccccc1OCCO | 0.733 |
| CCCNC(=O)[C@@]1(Sc2ccc(C)cc2)CC(=O)N(Cc2cc(C(F)(F)F)cc(C(F)(F)F)c2)[C@@H]1c1ccc(CO)cc1 | 0.136 |
| Cc1ccc(S[C@]2(C(=O)NCc3ccccc3)CC(=O)N(Cc3ccccc3Cl)[C@@H]2c2ccc(CO)cc2)cc1 | 0.825 |
| CC1(C)OB(/C=C\CC(OC(=O)c2ccncc2)c2ccccc2)OC1(C)C (stereo not given) | 0.478 |
| COc1cc(Cc2cc3c(c(-c4ccccc4)n2)[Si](C(C)C)(C(C)C)OC3)cc(OC)c1OC | -1.01 |
| C=CCOC(=O)[C@H]1[C@@H]2C(=O)O[C@@H](c3ccccc3)[C@@H](c3ccccc3)N2[C@@H](c2ccc(OCCOC(=O)[C@@H]3C[C@@H]4C(=O)N[C@@H](Cc5ccccc5)C(=O)N4[C@@H]3c3ccc(O)cc3)cc2)[C@]12C(=O)Nc1ccc(I)cc12 | 0.751 |
| CC1C2C(CCCO)=CC(C3C(=O)N(C(N)=O)C(=O)C23)N1Cc1cccc(OC(F)(F)F)c1 (stereo not given) | 0.256 |
| COC(=O)[C@@]1(Cc2ccccc2)[C@H]2c3cc(C(=O)N(C)C)n(Cc4nc5ccccc5[nH]4)c3C[C@H]2CN1C(=O)c1ccccc1 | 0.784 |
| CO[C@H]1O[C@H](CO)[C@@H](OC(=O)Nc2cccc(F)c2)[C@H](OC(=O)Nc2ccc3c(c2)OCO3)[C@@H]1OC(=O)Nc1ccc2c(c1)OCO2 | 0.894 |
| O=C1C2C=CC(C(O)c3ccccn3)N(Nc3ccc([N+](=O)[O-])cc3)C2C(=O)N1c1ccccc1 (stereo not given) | 0.0784 |
| CC(C)N1C(=O)[C@@]2(Cc3ccccc31)c1ccccc1C(=O)N(Cc1ccccc1C(F)(F)F)[C@H]2c1ccc(CO)cc1 | 0.471 |
| CN1C2C=C(c3ccc(CO)cc3)C(C3C(=O)N(C(N)=O)C(=O)C32)C1C1CC1 (stereo not given) | 0.0909 |
| CC(C)C[C@@H]1NC(=O)[C@@H]2C[C@H](C(=O)NCCCCCNC(=O)CS)[C@H](c3ccc(O)cc3)N2C1=O | 0.56 |
| CN(C)CCCCNC(=O)[C@H]1C[C@H]2C(=O)N[C@@H](CCCCN(C)C)C(=O)N2[C@H]1c1ccc(O)cc1 | 0.269 |
| CCOC(=O)C[C@H]1[C@H](OC(=O)c2ccccc2-c2ccccc2)[C@@H](NC(=O)CC(C)C)c2cc(OCCCO)ccc2N1C(=O)c1ccccc1 | 0.649 |
| CCCCCCc1nc(-c2ccc(OC)nc2)c(C)c2c1[Si](C(C)C)(C(C)C)OC2 | -0.7 |
| COCCCNC(=O)[C@]1(Cc2ccccc2CN=[N+]=[N-])N=C(c2ccc(OCCCO)cc2)O[C@@H]1c1ccccc1N=[N+]=[N-] | -0.184 |

test system: not listed separately; assay: Plasmodium falciparum growth inhibition, primary screen, strain 3D7, DAPI fluorescence, 100 nL (AID 1184);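 further: parasites grown inside human red blood cells in medium with human serum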; conditions: P. falciparum 3D7 growth, 3 d, higher = more signal

| SMILES | z-score |
| --- | --- |
| CC(C)c1ccc(NN2C(C(O)C(C)c3ccccc3)C=CC3C(=O)N(c4ccccc4)C(=O)C32)cc1 (stereo not given) | -0.119 |
| CC(C)C[C@@H]1NC(=O)[C@@H]2C[C@H](C(=O)NCCCCCCNC(=O)CS)[C@H](c3ccc(O)cc3)N2C1=O | -1.19 |
| COC(=O)Cn1c(C(=O)N(C)C)cc2c1C[C@H]1CN(C(=O)c3ccccc3)[C@@](Cc3ccccc3)(C(=O)OC)[C@@H]21 | 0.645 |
| COCCOC(=O)N1C(=O)[C@@]2(c3cc(C#CCC(C(=O)OC)C(=O)OC)ccc31)[C@H](c1ccc(O)cc1)N1[C@H](c3ccccc3)[C@H](c3ccccc3)OC(=O)[C@H]1[C@@H]2C(=O)N1CCc2cc(OC)c(OC)cc2C1 | -2.15 |
| Cc1ccc(S[C@]2(C(=O)NCc3ccccc3)CC(=O)N(Cc3ccccc3C(F)(F)F)[C@@H]2c2ccc(CO)cc2I)cc1 | 0.0951 |
| O=C1C2C=CC(C(O)C3CCCCC3)N(Nc3ccccc3F)C2C(=O)N1c1ccccc1 (stereo not given) | -0.193 |
| CC[C@H]1C2=C3C(CC[C@H]4C(OCc5ccc(F)cc5C(F)(F)F)OC[C@](C)([C@@H]34)N(C(=O)OC(C)(C)C)C2)C(COC(C)=O)C1COC(C)=O (stereo not given in full) | -1.24 |
| CC1CC/C=C\[C@H]2OC34C=CCN(CCN5CCOCC5)C(=O)[C@H]3N(C(CO)C(C)C)C(=O)[C@@H]4C2C(=O)O1 (stereo not given in full) | -0.0648 |
| COC(=O)C[C@H]1O[C@]2(C(=O)N(C)c3ccccc32)[C@@H](C)[C@@H]1[Si](C)(C)c1ccccc1 | -1.48 |
| O=C1O[C@@H](c2ccccc2)[C@@H](c2ccccc2)N2[C@@H](c3ccc(OCCO)cc3)[C@]3(C(=O)Nc4ccc(C#CC5=CCCCC5)cc43)[C@@H](C(=O)Nc3nc4ccccc4s3)[C@H]12 | -1.38 |
| CCCCN1CC=CC23O[C@@H]4/C=C\CCCOC(=O)C4[C@H]2C(=O)N(CCCCCCO)[C@@H]3C1=O (stereo not given in full) | -0.165 |
| COC(=O)[C@@]1(Cc2ccc(F)cc2)[C@H]2c3cc(C(=O)N(C)C)n(CCF)c3C[C@H]2CN1C(=O)c1ccccc1 | -0.552 |
| CCc1cccc(NC(=O)O[C@H]2[C@H](OC(=O)Nc3ccccc3-c3ccccc3)[C@H](OC(=O)Nc3ccccc3-c3ccccc3)[C@@H](OC)O[C@@H]2CO)c1 | -2.53 |
| C=C(COC)C(=O)CC[C@H](OC(C)=O)c1ccccc1OCCO | -2.64 |
| COC(=O)C(CC#Cc1ccc2c(c1)[C@]1(C(=O)N2)[C@H](c2ccc(OCCO)cc2)N2[C@H](c3ccccc3)[C@H](c3ccccc3)OC(=O)[C@H]2[C@@H]1C(N)=O)C(=O)OC | -0.983 |
| COc1ccc([Si](C)(C)[C@H]2[C@H](CC(=O)N(CCO)Cc3ccccc3)O[C@@]3(C(=O)N(Cc4cccc(N5CCCCC5=O)c4)c4ccccc43)[C@@H]2C)cc1 | -2.59 |
| COCCCNC(=O)[C@@]1(Cc2ccccc2I)c2ccccc2C(=O)N(Cc2ccccc2C(F)(F)F)[C@H]1c1ccc(CO)cc1 | -0.821 |
| CC[C@@H](O[Si](C#C[Si](C(C)C)(C(C)C)C(C)C)(C(C)C)C(C)C)c1cn([C@H](C)c2ccccc2)nn1 | -0.38 |

| SMILES | z-score |
| --- | --- |
| COCCOC(=O)N1C(=O)[C@@]2(c3cc(C#CCC(C(=O)OC)C(=O)OC)ccc31)[C@H](C(=O)N1CCc3cc(OC)c(OC)cc3C1)[C@H]1C(=O)O[C@H](c3ccccc3)[C@H](c3ccccc3)N1[C@@H]2c1ccccc1OCCO | -2.12 |
| CCCNC(=O)[C@@]1(Sc2ccc(C)cc2)CC(=O)N(Cc2cc(C(F)(F)F)cc(C(F)(F)F)c2)[C@@H]1c1ccc(CO)cc1 | -1.1 |
| Cc1ccc(S[C@]2(C(=O)NCc3ccccc3)CC(=O)N(Cc3ccccc3Cl)[C@@H]2c2ccc(CO)cc2)cc1 | -1.2 |
| CC1(C)OB(/C=C\CC(OC(=O)c2ccncc2)c2ccccc2)OC1(C)C (stereo not given) | 0.78 |
| COc1cc(Cc2cc3c(c(-c4ccccc4)n2)[Si](C(C)C)(C(C)C)OC3)cc(OC)c1OC | -0.822 |
| C=CCOC(=O)[C@H]1[C@@H]2C(=O)O[C@@H](c3ccccc3)[C@@H](c3ccccc3)N2[C@@H](c2ccc(OCCOC(=O)[C@@H]3C[C@@H]4C(=O)N[C@@H](Cc5ccccc5)C(=O)N4[C@@H]3c3ccc(O)cc3)cc2)[C@]12C(=O)Nc1ccc(I)cc12 | -1.39 |
| CC1C2C(CCCO)=CC(C3C(=O)N(C(N)=O)C(=O)C23)N1Cc1cccc(OC(F)(F)F)c1 (stereo not given) | -0.128 |
| COC(=O)[C@@]1(Cc2ccccc2)[C@H]2c3cc(C(=O)N(C)C)n(Cc4nc5ccccc5[nH]4)c3C[C@H]2CN1C(=O)c1ccccc1 | -0.542 |
| CO[C@H]1O[C@H](CO)[C@@H](OC(=O)Nc2cccc(F)c2)[C@H](OC(=O)Nc2ccc3c(c2)OCO3)[C@@H]1OC(=O)Nc1ccc2c(c1)OCO2 | -0.754 |
| O=C1C2C=CC(C(O)c3ccccn3)N(Nc3ccc([N+](=O)[O-])cc3)C2C(=O)N1c1ccccc1 (stereo not given) | -0.22 |
| CC(C)N1C(=O)[C@@]2(Cc3ccccc31)c1ccccc1C(=O)N(Cc1ccccc1C(F)(F)F)[C@H]2c1ccc(CO)cc1 | -0.35 |
| CN1C2C=C(c3ccc(CO)cc3)C(C3C(=O)N(C(N)=O)C(=O)C32)C1C1CC1 (stereo not given) | -0.854 |
| CC(C)C[C@@H]1NC(=O)[C@@H]2C[C@H](C(=O)NCCCCCNC(=O)CS)[C@H](c3ccc(O)cc3)N2C1=O | -1.13 |
| CN(C)CCCCNC(=O)[C@H]1C[C@H]2C(=O)N[C@@H](CCCCN(C)C)C(=O)N2[C@H]1c1ccc(O)cc1 | -0.435 |
| CCOC(=O)C[C@H]1[C@H](OC(=O)c2ccccc2-c2ccccc2)[C@@H](NC(=O)CC(C)C)c2cc(OCCCO)ccc2N1C(=O)c1ccccc1 | -0.966 |
| CCCCCCc1nc(-c2ccc(OC)nc2)c(C)c2c1[Si](C(C)C)(C(C)C)OC2 | -2.14 |
| COCCCNC(=O)[C@]1(Cc2ccccc2CN=[N+]=[N-])N=C(c2ccc(OCCCO)cc2)O[C@@H]1c1ccccc1N=[N+]=[N-] | -2.03 |
